Results as given in the supplement of paper PMC11732987, “Enantioselective OTUD7B fragment discovery through chemoproteomics screening and high-throughput optimisation” (Communications Chemistry, 2025).

Experiments:
Experiment in all cases: log2 ratio of Biotin-Ahx-Ub-VS probe labelling (fragment/DMSO); higher = less target engagement (more negative = stronger competition), active = hit call of the paper (q ≤ 0.05, log2 ratio ≤ -1)
Details in all cases: compound concentration: 200 uM; treatment time: 3 h
OTUD6B = target: T1, OTUD6B (UniProt Q8N6M0)
T1 sequence (whole entry): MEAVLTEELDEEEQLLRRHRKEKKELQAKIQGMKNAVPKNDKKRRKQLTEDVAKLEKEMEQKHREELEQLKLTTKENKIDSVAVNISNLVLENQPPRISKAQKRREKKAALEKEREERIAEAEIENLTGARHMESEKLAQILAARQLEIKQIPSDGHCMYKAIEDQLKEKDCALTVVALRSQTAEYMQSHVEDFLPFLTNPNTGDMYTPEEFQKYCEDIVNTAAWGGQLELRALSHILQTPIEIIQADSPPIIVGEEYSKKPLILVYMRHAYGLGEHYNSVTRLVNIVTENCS
Method in brief: (§1)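 Average log2 ratios of fragment over vehicle were obtained by unpaired t-test from global-median-normalised Spectronaut label-free quantities. Proteins with ≥2 unique peptides were included. HEK293T lysate (495 µg per sample) was treated in triplicate with fragment at 200 µM or vehicle for 3 h, then with Biotin-Ahx-Ub-VS at 0.5 µM final for 1 h, and labelled DUBs were NeutrAvidin-enriched and run by diaPASEF LC-MS/MS.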

OTUD7B = target: T2, OTUD7B (UniProt Q6GQQ9)
T2 sequence (whole entry): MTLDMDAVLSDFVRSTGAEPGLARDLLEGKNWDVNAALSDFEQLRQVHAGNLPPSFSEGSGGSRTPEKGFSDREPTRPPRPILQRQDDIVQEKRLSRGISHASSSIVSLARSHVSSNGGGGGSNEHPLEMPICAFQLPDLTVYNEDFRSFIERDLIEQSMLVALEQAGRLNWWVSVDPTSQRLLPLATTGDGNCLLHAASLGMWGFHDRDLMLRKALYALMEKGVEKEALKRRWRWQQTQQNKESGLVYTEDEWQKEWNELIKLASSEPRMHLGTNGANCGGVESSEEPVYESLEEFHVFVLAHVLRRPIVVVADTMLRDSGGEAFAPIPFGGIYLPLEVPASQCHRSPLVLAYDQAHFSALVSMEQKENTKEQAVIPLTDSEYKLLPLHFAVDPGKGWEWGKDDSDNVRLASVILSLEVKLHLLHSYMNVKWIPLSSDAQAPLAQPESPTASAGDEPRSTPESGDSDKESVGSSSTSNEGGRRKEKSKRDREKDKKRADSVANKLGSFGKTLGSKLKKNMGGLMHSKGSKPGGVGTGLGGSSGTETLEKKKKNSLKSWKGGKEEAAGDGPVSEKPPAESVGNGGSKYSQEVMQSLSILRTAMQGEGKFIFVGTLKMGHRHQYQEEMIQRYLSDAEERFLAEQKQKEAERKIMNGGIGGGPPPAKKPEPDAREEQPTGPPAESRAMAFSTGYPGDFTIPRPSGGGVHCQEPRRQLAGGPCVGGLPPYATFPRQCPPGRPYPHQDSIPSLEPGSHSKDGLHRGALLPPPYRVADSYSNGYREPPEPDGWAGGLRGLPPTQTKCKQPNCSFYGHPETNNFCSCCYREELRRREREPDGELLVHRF
Method in brief: as §1

PRPF8 = PRPF8 (UniProt Q6P2Q9)
Method in brief: as §1

PSMD7 = target: T3, PSMD7 (UniProt P51665)
T3 sequence (whole entry): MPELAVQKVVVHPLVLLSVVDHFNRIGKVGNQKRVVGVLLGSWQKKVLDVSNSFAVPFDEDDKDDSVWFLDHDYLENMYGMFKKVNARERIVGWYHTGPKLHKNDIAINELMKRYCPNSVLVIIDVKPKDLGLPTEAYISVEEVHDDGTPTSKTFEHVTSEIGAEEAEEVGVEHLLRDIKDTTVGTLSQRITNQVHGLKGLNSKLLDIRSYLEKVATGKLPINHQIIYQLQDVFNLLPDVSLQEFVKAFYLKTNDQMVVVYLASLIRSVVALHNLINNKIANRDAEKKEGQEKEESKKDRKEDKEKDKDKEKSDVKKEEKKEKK
Method in brief: as §1

UCHL1 = UCHL1 (UniProt P09936)
Method in brief: as §1

UCHL3 = target: T4, UCHL3 (UniProt P15374)
T4 sequence (whole entry): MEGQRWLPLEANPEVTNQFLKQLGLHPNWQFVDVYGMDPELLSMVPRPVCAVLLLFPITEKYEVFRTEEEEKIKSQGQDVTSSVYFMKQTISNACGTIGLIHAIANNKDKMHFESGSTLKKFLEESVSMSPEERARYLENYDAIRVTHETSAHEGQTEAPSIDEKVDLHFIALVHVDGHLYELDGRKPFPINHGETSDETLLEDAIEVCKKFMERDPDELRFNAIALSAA
Method in brief: as §1

UCHL5 = target: T5, UCHL5 (UniProt Q9Y5K5)
T5 sequence (whole entry): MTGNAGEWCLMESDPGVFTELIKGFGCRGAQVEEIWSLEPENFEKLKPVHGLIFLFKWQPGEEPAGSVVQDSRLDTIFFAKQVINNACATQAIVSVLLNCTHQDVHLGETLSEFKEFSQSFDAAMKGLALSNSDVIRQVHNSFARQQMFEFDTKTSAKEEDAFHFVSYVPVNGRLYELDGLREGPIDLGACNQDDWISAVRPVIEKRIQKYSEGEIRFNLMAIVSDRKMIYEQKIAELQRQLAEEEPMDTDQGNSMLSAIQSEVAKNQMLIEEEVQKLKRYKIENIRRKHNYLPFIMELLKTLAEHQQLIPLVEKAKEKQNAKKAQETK
Method in brief: as §1

USP10 = USP10 (UniProt Q14694)
Method in brief: as §1

USP15 = target: T6, USP15 (UniProt Q9Y4E8)
T6 sequence (whole entry): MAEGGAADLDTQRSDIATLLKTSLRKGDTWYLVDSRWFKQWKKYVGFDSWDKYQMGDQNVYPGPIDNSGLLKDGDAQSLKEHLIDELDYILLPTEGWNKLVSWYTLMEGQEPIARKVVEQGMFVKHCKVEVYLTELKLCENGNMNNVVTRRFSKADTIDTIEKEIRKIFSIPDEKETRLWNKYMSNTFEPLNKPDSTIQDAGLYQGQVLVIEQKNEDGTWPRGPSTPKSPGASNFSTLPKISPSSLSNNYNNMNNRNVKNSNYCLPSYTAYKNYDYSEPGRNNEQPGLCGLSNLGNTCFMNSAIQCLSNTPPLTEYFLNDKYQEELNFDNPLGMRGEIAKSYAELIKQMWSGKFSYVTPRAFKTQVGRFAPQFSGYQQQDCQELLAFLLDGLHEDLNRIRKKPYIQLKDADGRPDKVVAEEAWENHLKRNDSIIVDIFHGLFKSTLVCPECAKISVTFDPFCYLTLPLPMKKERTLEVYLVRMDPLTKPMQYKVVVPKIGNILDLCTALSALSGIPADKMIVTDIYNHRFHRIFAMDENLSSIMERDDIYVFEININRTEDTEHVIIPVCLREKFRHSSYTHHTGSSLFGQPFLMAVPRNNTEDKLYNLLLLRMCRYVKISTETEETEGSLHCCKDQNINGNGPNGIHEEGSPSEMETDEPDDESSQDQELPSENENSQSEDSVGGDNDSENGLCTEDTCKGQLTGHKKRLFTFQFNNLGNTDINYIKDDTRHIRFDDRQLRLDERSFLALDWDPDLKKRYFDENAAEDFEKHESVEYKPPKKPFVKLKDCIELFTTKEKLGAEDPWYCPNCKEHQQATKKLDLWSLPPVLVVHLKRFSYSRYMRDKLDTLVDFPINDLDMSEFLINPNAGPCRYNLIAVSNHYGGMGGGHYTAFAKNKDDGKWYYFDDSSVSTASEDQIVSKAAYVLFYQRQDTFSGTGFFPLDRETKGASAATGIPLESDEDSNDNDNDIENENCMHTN
Method in brief: as §1

USP16 = USP16 (UniProt Q9Y5T5)
Method in brief: as §1

Measured: log2 ratio of Biotin-Ahx-Ub-VS probe labelling

USP10, sequence (Q14694 whole entry): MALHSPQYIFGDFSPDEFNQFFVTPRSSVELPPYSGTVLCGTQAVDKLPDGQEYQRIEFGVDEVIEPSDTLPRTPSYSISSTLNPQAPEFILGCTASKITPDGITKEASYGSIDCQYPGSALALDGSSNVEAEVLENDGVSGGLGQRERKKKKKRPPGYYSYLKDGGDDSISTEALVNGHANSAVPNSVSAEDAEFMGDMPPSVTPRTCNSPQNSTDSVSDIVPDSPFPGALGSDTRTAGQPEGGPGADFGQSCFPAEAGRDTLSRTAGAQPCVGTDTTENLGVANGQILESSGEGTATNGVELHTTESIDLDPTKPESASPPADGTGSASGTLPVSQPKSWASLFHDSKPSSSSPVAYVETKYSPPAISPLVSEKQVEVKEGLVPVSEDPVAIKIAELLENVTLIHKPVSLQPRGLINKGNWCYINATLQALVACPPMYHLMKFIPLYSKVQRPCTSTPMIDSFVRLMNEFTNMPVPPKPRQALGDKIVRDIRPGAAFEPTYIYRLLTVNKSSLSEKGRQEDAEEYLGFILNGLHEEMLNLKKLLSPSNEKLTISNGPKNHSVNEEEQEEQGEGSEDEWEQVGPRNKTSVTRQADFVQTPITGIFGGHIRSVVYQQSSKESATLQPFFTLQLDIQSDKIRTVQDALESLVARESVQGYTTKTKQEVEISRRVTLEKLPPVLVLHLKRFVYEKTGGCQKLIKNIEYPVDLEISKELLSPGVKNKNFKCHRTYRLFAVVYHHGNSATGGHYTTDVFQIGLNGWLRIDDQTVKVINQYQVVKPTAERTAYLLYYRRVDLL
UCHL1, sequence (P09936 whole entry, looked up): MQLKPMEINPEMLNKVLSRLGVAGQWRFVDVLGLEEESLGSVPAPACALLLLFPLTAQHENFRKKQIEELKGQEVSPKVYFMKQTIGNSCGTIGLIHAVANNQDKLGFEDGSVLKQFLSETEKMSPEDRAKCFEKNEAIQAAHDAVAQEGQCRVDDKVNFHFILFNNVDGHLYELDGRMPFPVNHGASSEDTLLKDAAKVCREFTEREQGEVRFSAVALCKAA
USP16, sequence (Q9Y5T5 whole entry, looked up): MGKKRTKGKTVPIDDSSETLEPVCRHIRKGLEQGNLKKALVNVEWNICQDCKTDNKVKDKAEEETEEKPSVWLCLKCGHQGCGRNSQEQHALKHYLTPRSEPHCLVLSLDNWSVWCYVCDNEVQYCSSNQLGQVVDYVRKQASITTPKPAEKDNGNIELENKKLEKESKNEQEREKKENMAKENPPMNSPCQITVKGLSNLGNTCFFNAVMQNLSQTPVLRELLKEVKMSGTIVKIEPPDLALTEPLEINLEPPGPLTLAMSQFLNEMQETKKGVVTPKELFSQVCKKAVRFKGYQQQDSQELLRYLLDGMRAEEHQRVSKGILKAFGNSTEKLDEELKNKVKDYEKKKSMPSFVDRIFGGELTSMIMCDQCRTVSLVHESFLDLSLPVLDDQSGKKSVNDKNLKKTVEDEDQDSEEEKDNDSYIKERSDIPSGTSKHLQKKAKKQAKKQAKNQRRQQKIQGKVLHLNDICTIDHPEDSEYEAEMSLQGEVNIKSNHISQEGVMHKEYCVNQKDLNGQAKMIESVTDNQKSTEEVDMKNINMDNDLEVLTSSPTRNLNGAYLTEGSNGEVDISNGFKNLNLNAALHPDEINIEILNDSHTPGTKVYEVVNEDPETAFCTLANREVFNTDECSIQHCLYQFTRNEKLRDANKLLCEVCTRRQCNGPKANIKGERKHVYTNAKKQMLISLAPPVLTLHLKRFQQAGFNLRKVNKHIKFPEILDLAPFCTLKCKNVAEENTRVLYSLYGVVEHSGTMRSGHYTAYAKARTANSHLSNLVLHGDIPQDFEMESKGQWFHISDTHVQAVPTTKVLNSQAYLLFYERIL

Cc1ccc(CC(CO)CNC(=O)CCl)cc1 (stereo not given)
inactive: OTUD6B -0.264 | PRPF8 -0.059 | PSMD7 -0.169 | UCHL3 -0.121 | UCHL5 -0.474 | USP10 -0.0682 | USP15 -0.199 | USP16 0.217
active: OTUD7B -1.12 | UCHL1 -1.92
